This note sets out measurements from ChEMBL document CHEMBL3433997, “St. Jude Leishmania screening dataset” (2016).

By inhibition is commonly meant the drop in the measured response relative to a control, in per cent.

What all share (format): functional
Experiment [1] deals with Solute carrier family 2, facilitated glucose transporter member 1 (Homo sapiens) (UniProt P11166). The experiment can be described thus: ST_JUDE_LEISH: Cytotoxicity at 2uM final concentration against transgenic Leishmania Mexicana promastigotes LmGLUT1 that are glucose transport deficient and complemented with the human glucose transporter GLUT1. Activity is measured by DNA content using SYBR green in vitro.
Chain of Solute carrier family 2, facilitated glucose transporter member 1 (Homo sapiens) (P11166 whole entry): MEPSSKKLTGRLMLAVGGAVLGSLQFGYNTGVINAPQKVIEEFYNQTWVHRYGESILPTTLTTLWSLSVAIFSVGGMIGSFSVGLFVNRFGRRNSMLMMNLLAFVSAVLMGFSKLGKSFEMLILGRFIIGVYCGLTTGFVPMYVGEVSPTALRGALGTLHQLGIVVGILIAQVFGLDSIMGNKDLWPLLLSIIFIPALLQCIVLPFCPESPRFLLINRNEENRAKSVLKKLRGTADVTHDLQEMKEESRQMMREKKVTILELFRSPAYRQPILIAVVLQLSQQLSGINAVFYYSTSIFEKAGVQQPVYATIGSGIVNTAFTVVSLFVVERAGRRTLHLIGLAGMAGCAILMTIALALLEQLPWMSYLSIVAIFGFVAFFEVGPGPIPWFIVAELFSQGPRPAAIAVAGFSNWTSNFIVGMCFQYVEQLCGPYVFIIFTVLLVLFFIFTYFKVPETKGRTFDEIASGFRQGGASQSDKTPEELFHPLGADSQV

In experiment [2] the target is Hexose transporter 1 (Plasmodium falciparum) (UniProt O97467). In words: ST_JUDE_LEISH: Cytotoxicity at 2uM final concentration against transgenic Leishmania Mexicana promastigotes LmPfHT that are glucose transport deficient and complemented with the Plasmodium falciparum hexose transporter. Activity is measured by DNA content using SYBR green in vitro.
Experiment [3] concerns the target Glucose transporter (Leishmania mexicana) (UniProt O61059). The experiment can be described thus: ST_JUDE_LEISH: Cytotoxicity at 2uM final concentration against transgenic Leishmania Mexicana promastigotes LmGT2 that are glucose transport deficient and complemented with the L. Mexicana glucose transporter 2. Activity is measured by DNA content using SYBR green in vitro.

On to `COc1ccc(-c2nonc2NC(=O)c2ccc(C(C)(C)C)cc2)cc1OC`, for which the inhibition was -0.32% in experiment [1], 0.21% in experiment [2] and -0.16% in experiment [3].
With `Cc1ccc(Cn2ncc(NC3CCNCC3)c(Cl)c2=O)cc1NC(=O)Nc1ccc(-c2ccccc2)cc1`, the inhibition in experiment [1] came to 5.14%; in experiment [2] it was 9.28%; in experiment [3], 5.29%.
The like results for `CC(C)CCNC(=O)[C@@H]1[C@H]2C(=O)N(C3CCCCC3)C(=O)[C@H]2[C@H]2C=C[C@@H]3C(c4ccc(C(C)(C)C)cc4)=NO[C@@H]3N21` were, in that order, 13.3%, 11.4% and 7.33%.
The like results for `CCc1ccc(NC(=O)N(CCCn2ccnc2)Cc2csc(-c3ccc(CNCc4ccccc4)cc3)n2)cc1` were, in that order, 2.66%, 2.93% and 2.49%.
Consider `COc1ccc(-c2cnc(N)c(-c3ccc(C(N)=O)cc3)c2)cc1OC`, for which the inhibition worked out at 3.97% in experiment [1], 3.4% in experiment [2] and 5.07% in experiment [3].
The like results for `CC(Nc1ncc(-c2ccsc2)c(-c2nccs2)n1)c1ccc2c(c1)OCCO2` (stereo unspecified) were, in that order, 5.89%, 5.47% and 7.42%.
The like results for `Fc1cccc(Nc2nc(NCc3ccc4ccsc4c3)nc(Nc3cccc(F)c3)n2)c1` were, in that order, 19.2%, 18% and 10.6%.
The like results for `COc1c(C2CCN(CCCCNC(=O)c3oc(-c4ccc(Cl)cc4)cc3CO)CC2)ccc2c1CCCC2` were, in that order, 1.58%, 1.81% and 3.08%.
Regarding `CCCCc1ccc(-c2ccc(-c3c(C)[nH]c(C)c(Br)c3=O)cn2)cc1`, the inhibition in experiment [1] amounted to 2.88%; in experiment [2], 3.53%; in experiment [3], 1.52%.
On to `O=C(Nc1cccc(CN2CCN(C(=O)c3cccc(Cl)c3)CC2)c1)c1ccco1`, for which the inhibition in experiment [1] was -4.34%; in experiment [2], 0.58%; in experiment [3], 3.82%.
Regarding `CCCCN(C)CC#Cc1ccc(-c2ccc3[nH]c(C)c(Br)c(=O)c3c2)cn1`, the results for the inhibition in experiment [1], in experiment [2] and in experiment [3] were 6.4%, 7.74% and 8.6%, respectively.
For the molecule `CCNC(=O)Nc1ccc(-c2cccc(-c3nc4cccc(C)c4[nH]3)c2)cc1`, the figures for the inhibition in experiment [1], in experiment [2] and in experiment [3] were 5.51%, 5.35% and 3.12%, respectively.
